This passage reports Potency and activity change, negative = inhibition results from PubChem BioAssay AID624417 (National Center for Advancing Translational Sciences (NCATS), 2012).

The structures appear in SMILES notation. The whole screen tested about 410,000 compounds, of which about 6,400 (1.6%) were called active. Another 20% or so got no clear call; they are omitted. Calls come from the whole dose curve; as a rule, active = well fitted inhibition curve with a large enough effect; inconclusive = small, poorly fitted or top-dose-only effect; inactive = no such curve, though single readings can be large or run the other way. The entries come from a sample that favours actives as a whole. A call without a number means that no potency is given here.
Potency is the fitted concentration of half-maximal effect.

Sequence of Glucagon-like peptide 1 receptor (Homo sapiens) (P43220 whole entry, looked up): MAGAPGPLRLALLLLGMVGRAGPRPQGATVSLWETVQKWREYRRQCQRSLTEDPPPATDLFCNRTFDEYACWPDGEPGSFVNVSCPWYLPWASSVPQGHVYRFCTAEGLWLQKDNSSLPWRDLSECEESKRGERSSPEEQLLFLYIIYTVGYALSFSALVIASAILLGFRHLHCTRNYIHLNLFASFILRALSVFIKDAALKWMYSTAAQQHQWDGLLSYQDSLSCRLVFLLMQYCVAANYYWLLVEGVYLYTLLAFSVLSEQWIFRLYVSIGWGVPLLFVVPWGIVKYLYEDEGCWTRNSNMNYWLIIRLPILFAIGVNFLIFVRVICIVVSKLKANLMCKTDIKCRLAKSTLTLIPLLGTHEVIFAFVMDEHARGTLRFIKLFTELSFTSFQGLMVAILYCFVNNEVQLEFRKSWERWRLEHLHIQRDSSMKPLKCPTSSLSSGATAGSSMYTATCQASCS

For this assay, the target named is Glucagon-like peptide 1 receptor (Homo sapiens) (UniProt P43220). Put plainly: qHTS of GLP-1 Receptor Inverse Agonists (Inhibition Mode). Note: nearly all actives have a fitted effect of over 55% in size. The following applies: HEK293 GLP-1R CRE-luciferase, luminescence, 24 h, GLP-1R form is constitutively active; series mostly up to 38.3 µM. In a few lines:
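Seeding at 200 cells/uL, 12 h culture, 24 hr compound treatment, then luciferase reagent and a luminescence read; cells are HEK293 stably expressing a constitutively active GLP-1R plus cAMP-responsive luciferase.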
(In general: qHTS replaces the single test concentration by a dilution series.)
As for `Brc1ccc(Nc2c3c(nc4ncnn24)CCC3)cc1`, the Potency result was “inactive”.

As for `CCCn1c(C(O)c2cc(OC)ccc2OC)nc2ccccc21` (configuration not stated), the Potency entry is “inactive”. Same read-out and setting: for `C#CC(C)(CC)NC(=O)Cn1nnc(-c2ccc(OCc3c(F)cccc3Cl)cc2)n1` (configuration not stated) the value was 3.16 µM (active); for `CCN(CC)CCN(C)C(c1ccnc2ccccc12)c1nnnn1-c1ccc2c(c1)OCCO2` (configuration not stated), “inactive”; for `COc1ccc(C(CNC(=O)COc2ccc([N+](=O)[O-])cc2)N2CCCCC2)cc1` (configuration not stated), “inactive”.

Consider `CC(=O)Nc1ccc(CNc2nc(NCCN(C)C)nc3cc(-c4ccccc4)sc23)cc1`, for which the Potency result is “inactive”. As to `CCN(CC)CCCNC(=O)c1ccc2c(=O)n(Cc3ccc4c(c3)OCO4)c(=S)[nH]c2c1`, the activity change, negative = inhibition was -18.1% [at 7.66 µM] (inactive). Consider `CCOc1ccccc1NC(=O)CCS(=O)(=O)c1cccc2nsnc12`, for which the Potency result was “inactive”. The same measure, in the same setting: the figure for `CCc1cccc(NC(=O)CCCN2C(=O)C(c3ccccc3)Oc3cccnc32)c1` (configuration not stated) is 7.94 µM (active); for `Cc1ccc(Cl)cc1NC(=O)CSc1nc2ccccc2nc1Cc1ccccc1` it is “inactive”.

Consider `CCOC(=O)C1(C)CCCN(C(=O)c2cccc(Cl)c2)C1` (configuration not stated), for which the Potency entry was “inactive”. The same measure, in the same setting: for `CCN(CC(=O)Nc1cc(Cl)ccc1C)C(=O)CN1C(=O)NC2(CCCC2)C1=O` the value was “inactive”; for `Oc1c(Br)cccc1/C=N/Nc1c(F)c(F)c(F)c(F)c1F`, “inactive”; for `CCN(C(=O)Nc1cccc2ccccc12)c1ccccc1`, “inactive”. On the same count and under the same terms, the entry for `CC1=C(C(=O)N(C)C)CC(CC(=O)NCCN2CCOCC2)C(=O)N1Cc1ccccc1` (configuration not stated) is “inactive”; for `COCCn1c(SCC(=O)Nc2ccc(F)cc2F)nc2c(c1=O)SCC2` it is “inactive”. Still for that read-out and setting: for `CCN1C(=O)[C@H]2[C@@H](c3ccc(C(F)(F)F)cc3)N[C@]3(CCCN(Cc4ccc(Br)cc4)C3=O)[C@H]2C1=O` the value was 12.6 µM (active); for `CCOC(=O)[C@]12CCC=C1N(CCC1=CCCCC1)C(=O)[C@H](CC(=O)NCc1ccc(C)o1)C2`, “inactive”; for `CC(=O)N1C[C@@H](CO)[C@@H](N(C)C(=O)c2ccco2)C[C@H]1c1ccccc1`, “inactive”.

In the case of `CCCNC(=O)C1(C)CCN(C(=O)c2cc(F)ccc2C)C1` (configuration not stated), the Potency result is “inactive”.

For `COc1cccc(NC(=O)CN(C)C(=O)/C=C/c2cc(OC)ccc2OC)c1`, the Potency entry is “inactive”. The same measure, in the same setting: for `CCCc1nc(NCc2ccc3c(c2)OCO3)c2nnn(Cc3ccccc3Cl)c2n1` the value was “inactive”; for `Nc1nc2c(ncn2[C@@H]2O[C@H](CNCc3ccc(OCCCN4CCOCC4)cc3)[C@@H](O)[C@H]2O)c(=O)[nH]1`, “inactive”. Still for that read-out and setting: for `Cc1ccc(C2(c3ccc(C)cc3)NC(=O)N(Cc3c(C)noc3C)C2=O)cc1` the value was 10 µM (active); for `CC1(C(=O)NS(=O)(=O)c2cccs2)CCN1C(=O)Cc1ccc(-c2ccccc2)cc1` (configuration not stated), “inactive”; for `Cc1ccc(S(=O)(=O)CCC(=O)OCC(=O)N(C)Cc2ccccc2)cc1`, “inactive”. For the molecule `COc1ccc(C(CNC(=O)c2cccc(S(=O)(=O)Nc3ccc(Br)cc3)c2)N(C)C)cc1` (configuration not stated), the Potency is 10 µM (active).

For the molecule `CC(C)C[C@@H]1COc2cc(N3CCC[C@@H]3CO)ccc2S(=O)(=O)N1`, the Potency result is “inactive”.

For `CC(C)c1ccccc1OCC(O)CN(CC(O)COc1cccc2ccccc12)C(C)C` (configuration not stated), the Potency is 8.91 µM (active).

Consider `NS(=O)(=O)c1ccc(CCNC(=O)c2ccc(Cl)c(S(=O)(=O)N3CCCCCC3)c2)cc1`, for which the Potency entry was “inactive”. The same measure, in the same setting: the entry for `Cc1ccc([C@H]2C[C@H](O)[C@@H](n3cc(COC(=O)c4ccccc4)nn3)CN2CC2CCCCC2)cc1` is “inactive”; for `Cc1ccc(C(=O)Nc2ccc(C(=O)O)cc2)cc1S(=O)(=O)Nc1ccccc1` it is “inactive”; for `Cc1ccc(NC(=O)CN2C(=O)C(c3ccc(F)cc3)=NC23CCCCCC3)c(C)c1` it is “inactive”. On the same count and under the same terms, for `Cc1ccc(-c2noc(CCC(=O)Nc3ccccc3N3CCN(C)CC3)n2)cc1` the value was 11.2 µM (active); for `CCn1c(C(O)c2cc(OC)ccc2OC)nc2ccccc21` (configuration not stated), “inactive”. `Cc1c(NC(=O)CSc2nnc(-c3cccnc3)n2N)c(=O)n(-c2ccccc2)n1C`: the Potency entry is “inactive”. Still for that read-out and setting: for `CSc1ccc(CCNC(=O)C2CCN(c3nnc(-n4cccc4)s3)CC2)cc1` the value was “inactive”. The same measure, in the same setting: for `Cc1ccccc1N1CCN(S(=O)(=O)c2ccc3ccccc3c2)CC1` the value was 10 µM (active); for `Cc1nc2ccc(NC(=O)C3CCCCC3)cc2s1`, “inactive”; for `Cc1nnc(NCCO)c2ccccc12`, “inactive”. Still for that read-out and setting: the entry for `O=C(COC(=O)c1ccc(S(=O)(=O)N2CCCCCC2)cc1)Nc1ccccc1C(F)(F)F` is “inactive”; for `Cc1nc2ccccc2c(C(=O)O)c1-c1ccccn1` it is “inactive”; for `Cc1noc(C)c1S(=O)(=O)N(C)C[C@H]1OCCCC[C@@H](C)Oc2ccc(NC(=O)CCCN(C)C)cc2C(=O)N([C@H](C)CO)C[C@@H]1C` it is “inactive”. Consider `Cc1ccc(Cn2cc(CN3CC(N4CCN(C)CC4)CS3(=O)=O)nn2)cc1` (configuration not stated), for which the Potency result was “inactive”. Still for that read-out and setting: the entry for `CCCc1c(-c2ccccc2F)ncn1Cc1ccccc1OC` is “inactive”; for `CCNC(=O)C1(C)CCN(C(=O)c2ccccc2)C1` (configuration not stated) it is “inactive”; for `Cc1ccc2cccc(NC(=O)c3cccc4ccccc34)c2n1` it is 11.2 µM (active). On the same count and under the same terms, for `CCc1cc(C(=O)N(CC)CC(=O)Nc2c(F)cccc2F)sc1C` the value was “inactive”; for `COc1ccc(NC(=O)c2sc3nc(C)nc(N4CCN(c5ccccn5)CC4)c3c2C)c(OC)c1`, “inactive”.

For `CCN(CC)c1ncnc2c1ncn2[C@H]1CN(Cc2cccs2)C[C@@H](CO)O1`, the Potency result is “inactive”.

Take `COc1cccc(NC(=O)CN(C)C(=O)/C=C/c2cn(-c3ccccc3)nc2-c2cccs2)c1`: the Potency was 7.94 µM (active).

Turning to `CN(C)C(CNC(=O)c1cccc(C#N)c1)c1ccco1` (configuration not stated), the Potency entry was “inactive”. For `O=C(Nc1ccc(Br)cc1)c1ccc(Br)c(S(=O)(=O)NCc2ccccc2)c1`, the Potency is 10 µM (active).

With `CCOC(=O)C1C(C)C(C(C)(C)C)N(S(=O)(=O)c2ccc(C)cc2)C1c1ccccc1` (configuration not stated), the Potency result was “inactive”.

Take `COc1ccc(NC(=O)CCN2CCN(CCO)CC2)cc1`: the Potency result is “inactive”. On the same count and under the same terms, the entry for `COc1cccc(NC(=O)C2(C)CCN2C(=O)CCC2CCCC2)c1` (configuration not stated) is “inactive”.

Turning to `COc1ccc(-c2nc3ccccc3n2CCC(C)C)cc1OC`, the Potency is 8.91 µM (active). On the same count and under the same terms, for `CCOC(=O)CSc1nccc(N(C)C)c1C#N` the value was “inactive”; for `Cc1nn(Cc2ccccc2)c(C)c1CNC(=O)c1ccc(F)c(S(=O)(=O)N2CCOCC2)c1`, “inactive”.

For `COc1ccc(NC(=O)CCNC(=O)Cn2cnc3sc4c(c3c2=O)CCCC4)cc1OC`, the Potency result was “inactive”. On the same count and under the same terms, the figure for `O=C(Nc1ccccc1)Oc1cccc2cccnc12` is 3.98 µM (active); for `COc1ccc(CN2C[C@H]3CON(C)[C@H]3C[C@H]2c2ccc(-c3cccc(F)c3)cc2)cc1` it is “inactive”. Turning to `CC12c3ccccc3C(c3ccccc31)C1C(=O)N(Cc3cccnc3)C(=O)C12` (configuration not stated), the Potency is 8.91 µM (active). The same measure, in the same setting: for `CSc1ncnc2c1ncn2CCCNCC1CCCCC1` the value was “inactive”; for `Cc1cccc(NS(=O)(=O)c2ccc(C)c(C(=O)NCc3cccnc3)c2)c1`, “inactive”; for `COc1ccc(CCNC(=O)CN(c2ccccc2)S(=O)(=O)c2ccccc2)cc1`, “inactive”. Still for that read-out and setting: for `O=S1(=O)CCN(Cc2ccccc2)CC1` the value was “inactive”. Still for that read-out and setting: the entry for `CCC(C)CN1C(=O)CN(S(C)(=O)=O)CC1(C)C(=O)Nc1ccc2c(c1)OCCO2` (configuration not stated) is “inactive”; for `CCOC(=O)c1cc2cc(OC)ccc2n1C1CCN(C)CC1` it is “inactive”; for `N#Cc1ccc(Oc2cc(C(F)(F)F)nc(-c3ccccn3)n2)cc1` it is “inactive”.

`COc1ccc(C(=O)N2CCCCC2c2cc(C(=O)Nc3ccccc3)no2)cc1` (configuration not stated): the Potency was 10 µM (active). On the same count and under the same terms, the entry for `O=C(OCCOc1ccccc1F)c1cc(S(=O)(=O)N2CCOCC2)ccc1F` is “inactive”. For `CC(=O)Nc1cncc(-c2ccccc2CO)n1`, the Potency entry was “inactive”. Regarding `CCOC(=O)C1=CCC2C(=O)N(Cc3ccccc3)C(=O)C12` (configuration not stated), the Potency entry was “inactive”. Still for that read-out and setting: the entry for `CCC(C(=O)NC(C)(C)C)n1c(-c2ccccc2)nc2ccccc21` (configuration not stated) is “inactive”; for `COC(=O)Nc1nc2ccc(Sc3ccccc3)cc2[nH]1` it is 1.12 µM (active); for `COc1ccc(CNS(=O)(=O)c2ccc(-c3cnc(C4CC4)o3)cc2)cc1` it is “inactive”. The same measure, in the same setting: the entry for `CC1(C(=O)Nc2cccc3cccnc23)CCN1C(=O)CCC1CCCC1` (configuration not stated) is “inactive”. For the molecule `CCC(C(=O)Nc1c(C)cccc1C)n1c(-c2cc(C)cs2)nc2ccccc21` (configuration not stated), the Potency entry is “inactive”.

For `N#Cc1ccc(-c2nc3c(Cl)cc(C(F)(F)F)cn3c2Cc2ccccc2C(F)(F)F)cc1`, the Potency result was “inactive”. `CCCC(=O)N1CCC1(C)C(=O)NCc1ccc(SC)cc1` (configuration not stated): the Potency result is “inactive”. On the same count and under the same terms, for `CC(C)c1cc(C(=O)N/N=C/C(Br)=C/c2ccccc2)n[nH]1` the value was 8.91 µM (active); for `Cc1ccc(C(=O)OCC(=O)NC2CCCCCCC2)cc1C`, “inactive”.

As for `C[C@@H]1CN([C@@H](C)CO)S(=O)(=O)c2ccc(-c3ccc(C(=O)N(C)C)cc3)cc2O[C@@H]1CN(C)Cc1ccccc1C(=O)O`, the Potency result was “inactive”.

For `Cc1cccc(NC(=O)c2cccc(S(=O)(=O)N3CCCC3)c2)n1`, the Potency result was “inactive”. As to `CC1C(=O)N(Cc2cn(CC3CCCCC3)nn2)CCS(=O)(=O)N1Cc1ccc(-c2cccc(N(C)C)c2)cc1` (configuration not stated), the Potency entry was “inactive”. On the same count and under the same terms, for `CCCc1c(C)nc2scc(-c3ccc(Cl)cc3)n2c1=O` the value was “inactive”; for `Cn1nccc1C(=O)N1CCCC(C(=O)c2ccc(Oc3ccccc3)cc2)C1` (configuration not stated), 3.55 µM (active); for `CCN(CC)S(=O)(=O)c1ccc(Cl)c(C(=O)NCCN2CCOCC2)c1`, “inactive”. On the same count and under the same terms, the entry for `O=S1(=O)CC(N2CCN(CCO)CC2)CN1Cc1cn(Cc2cccc(Cl)c2)nn1` (configuration not stated) is “inactive”; for `OC[C@@H]1CN(Cc2cccs2)C[C@H](n2cnc3c(NC4CCCC4)ncnc32)O1` it is “inactive”; for `Cc1c(C)n(Cc2ccc(Cl)cc2)c2ccc(C(=O)NCCCN3CCOCC3)cc12` it is 1.12 µM (active).

For `COCCNc1nc(NCc2ccc(NC(C)=O)cc2)c2sccc2n1`, the Potency entry was “inactive”. Same read-out and setting: the entry for `Cc1c(C(=O)Nc2ccccn2)oc2ccc(Br)cc12` is “inactive”; for `COc1cccc(-c2cc3nc(NCc4ccccc4OC)n(C)c(=O)c3s2)c1` it is “inactive”; for `COCCNc1nc(Nc2ccccc2Cl)c2sc(-c3ccccc3)cc2n1` it is “inactive”.

Take `O=C(c1ccccc1)N1CCN(c2cc(-c3ccccc3)nc3cc(-c4cccc(Cl)c4)nn23)CC1`: the Potency entry was “inactive”.
